# In the library only some 2.8% were active in any assay of this set; here they are far more common.
# Pol beta inh: blocks human DNA polymerase beta activity | Potency, µM (top dose mostly 114 µM), for the others: at the highest dose activity change, negative = inhibition, usual class: inhibitors | P06746 | 340,000 compounds, 1.3% hits | Pol beta primer extension/strand displacement, fluorescence kinetic; also: potency is read from the fitted curve at half-maximal effect; % is scaled to controls: 0 for no effect and ±100 for the full control effect
#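 Pol beta (10 nM) and compounds were preincubated 15 min at room temperature, then 50 nM substrate (final) started primer extension/strand displacement. Reads were taken at 0 and 10 min; concentration-response data were fitted to a four-parameter Hill equation.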
# PI5P4Ka inh: PI5P4K alpha (human) kinase inhibition. 330,000 compounds, 1.2% hits. PI5P4Kalpha enzyme, ADP-Glo luminescence, 60 min; stronger effect = lower value. P48426. AID 652105. max response, %; active = max response of -50% or lower; inconclusive = between -30% and -50%; inactive = -30% or higher; also: value at the top dose of about 77 µM; % is scaled to controls: 0 for no effect and ±100 for the full control effect
#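 Reactions run in 0.038 M HEPES pH 7.4, 0.28 mM EGTA, 0.1% CHAPS and 5% DMSO, with PI5P4Kalpha, substrate, compound and 5 microM ATP final, one hour at room temperature. Readout is ADP-Glo luminescence.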
# Pol eta inh: DNA polymerase eta (human) inhibition; Q9Y253; 390,000 compounds, 1.2% hits; Potency, µM (titrated, usually from 114 µM), inactives show at the highest dose activity change, negative = inhibition, most hits filed as inhibitors; recombinant Pol eta, fluorescent DNA replication assay; also: potency is read from the fitted curve at half-maximal effect; % is scaled to controls: 0 for no effect and ±100 for the full control effect
#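 Pol eta at 10 nM preincubated with compounds 15 min at room temperature; reaction started with fluorescent substrate (50 nM final) and read kinetically at 0 and 10 min.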
# WRN inhibitor: WRN helicase (human) inhibition; Potency, µM (doses to about 114 µM), for inactives: at the highest dose activity change, negative = inhibition, usual class: inhibitors; WRN helicase unwinding, fluorescent forked duplex, kinetic; 360,000 compounds, 0.46% hits; also: potency is read from the fitted curve at half-maximal effect; % is scaled to controls: 0 for no effect and ±100 for the full control effect; nearly all actives have a fitted effect of over 55% in size
# Target sequence (Q14191 whole entry, looked up): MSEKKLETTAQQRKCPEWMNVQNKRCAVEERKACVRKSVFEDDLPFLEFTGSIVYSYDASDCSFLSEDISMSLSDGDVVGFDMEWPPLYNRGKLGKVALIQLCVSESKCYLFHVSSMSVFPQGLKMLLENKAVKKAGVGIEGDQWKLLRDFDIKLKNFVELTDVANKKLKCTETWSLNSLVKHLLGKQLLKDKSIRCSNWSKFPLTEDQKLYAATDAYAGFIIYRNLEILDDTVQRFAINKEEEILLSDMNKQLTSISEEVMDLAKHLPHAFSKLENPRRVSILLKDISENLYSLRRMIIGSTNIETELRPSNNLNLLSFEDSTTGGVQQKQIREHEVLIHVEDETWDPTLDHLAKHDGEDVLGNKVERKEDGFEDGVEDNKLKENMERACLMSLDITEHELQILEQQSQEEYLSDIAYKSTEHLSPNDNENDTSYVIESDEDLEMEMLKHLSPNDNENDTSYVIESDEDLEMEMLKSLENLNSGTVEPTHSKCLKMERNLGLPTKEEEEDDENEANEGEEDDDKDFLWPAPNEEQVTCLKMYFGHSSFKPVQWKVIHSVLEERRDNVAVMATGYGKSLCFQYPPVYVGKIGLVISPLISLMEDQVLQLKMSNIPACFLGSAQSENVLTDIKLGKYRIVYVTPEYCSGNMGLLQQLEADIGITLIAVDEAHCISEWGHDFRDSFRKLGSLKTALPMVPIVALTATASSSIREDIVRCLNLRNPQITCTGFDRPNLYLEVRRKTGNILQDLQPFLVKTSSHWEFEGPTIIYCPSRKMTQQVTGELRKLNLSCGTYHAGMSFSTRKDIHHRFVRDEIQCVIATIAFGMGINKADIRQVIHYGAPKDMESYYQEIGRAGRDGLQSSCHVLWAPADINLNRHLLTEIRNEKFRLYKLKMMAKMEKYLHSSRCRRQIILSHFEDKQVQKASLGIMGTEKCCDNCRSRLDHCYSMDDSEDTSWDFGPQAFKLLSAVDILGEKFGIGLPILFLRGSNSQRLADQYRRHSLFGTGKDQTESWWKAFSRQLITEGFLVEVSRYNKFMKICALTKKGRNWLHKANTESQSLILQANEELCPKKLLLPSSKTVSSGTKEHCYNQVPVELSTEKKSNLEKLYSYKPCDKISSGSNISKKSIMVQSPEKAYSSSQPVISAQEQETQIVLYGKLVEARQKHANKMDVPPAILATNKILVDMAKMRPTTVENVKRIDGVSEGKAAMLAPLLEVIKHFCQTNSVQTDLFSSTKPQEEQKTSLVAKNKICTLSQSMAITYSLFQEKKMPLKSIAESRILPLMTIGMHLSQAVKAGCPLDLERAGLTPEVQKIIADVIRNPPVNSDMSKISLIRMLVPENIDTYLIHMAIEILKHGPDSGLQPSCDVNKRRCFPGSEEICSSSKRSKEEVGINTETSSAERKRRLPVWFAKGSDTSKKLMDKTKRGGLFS
#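 WRN at 20 nM final was preincubated with compound for 15 min at room temperature; reaction started with 100 nM forked duplex oligonucleotide carrying fluorophore and quencher plus 2 mM ATP (final). Unwinding followed kinetically by red fluorescence (ex 525/em 598 nm).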
# POLI inh: blocks human DNA polymerase iota activity. Potency, µM (doses to about 115 µM), for the others: top-dose activity, negative = inhibition, hits mostly inhibitors. AID 588590. 390,000 compounds, 1% hits. Q9UNA4. Pol iota fluorescent replication assay, 10 min; also: potency is read from the fitted curve at half-maximal effect
#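 Fluorescent replication assay read twice, at 0 min and 10 min after adding 50 nM (final) substrate. Enzyme (10 nM) and compounds were first incubated 15 min at room temperature; enzyme-free buffer wells were negative controls.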
# POLK inh: blocks human DNA polymerase kappa activity | Potency, µM (doses to about 107 µM), inactives show at the highest dose activity, negative = inhibition, actives largely listed as inhibitors | 400,000 compounds, 0.53% hits | Q9UBT6 | purified Pol kappa, fluorescent DNA synthesis assay, 10 min; also: potency is read from the fitted curve at half-maximal effect; % is scaled to controls: 0 for no effect and ±100 for the full control effect
#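 Enzyme at 10 nM met test compounds for 15 min at room temperature. Substrate addition (50 nM final) began the reaction, which was monitored by fluorescence at 0 and 10 min.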
# Numbers without * were called inactive; ? = inconclusive; . = not tested or not shown; [ ] = another dose, or the depositor's remark. Unless noted, calls follow the shape of the dose curve; as a rule, active = well fitted curve in the direction sought with a large enough effect; inconclusive = small, poorly fitted or top-dose-only effect, or another doubt; inactive = no such curve, though single readings can be large; an effect the other way counts as inactive or inconclusive.
SMILES,Pol beta inh,PI5P4Ka inh,Pol eta inh,WRN inhibitor,POLI inh,POLK inh
COc1ccc(CCNC(=O)c2c(O)c3cccc4c3n(c2=O)CC4)cc1,?,-81*,-4%,3%,10%,-8%
CC(C)(C)c1ccc(C2NC(=O)c3n[nH]c(-c4cccs4)c32)cc1 (centres undefined),2%,.,-8%,.,-4%,-7%
O=C(O)c1cc(N/N=C/c2c(O)ccc3ccccc23)ccc1Cl,79µM*,-12,?,-22%[11.6 µM],?,?
COc1cc(/C=C/C(=O)O)cc(S(=O)(=O)NC2CCCC2)c1OC,-1%,1,-13%,-1%,9%,-8%
S=C(Nc1ccc2nsnc2c1)N1CCCCC1,2%,-7,-9%,-16%,3.5µM*,-10%
COc1ccc(NCc2ccc([N+](=O)[O-])s2)c(OC)c1,22µM*,-4,?,-32%,-9%,-28%
O=C1c2cccc3cccc(c23)C(=O)N1Cc1cccnc1,-1%,7,-15%,-8%,109%,0%
O=C(NCCc1ccc(F)cc1)c1ccc(Cl)c(S(=O)(=O)N2CCOCC2)c1,.,?,45µM*,3%[11.6 µM],?,-29%
CCN(CC)C(=O)c1sc(NC(=O)c2nc3ncccn3n2)c(C(=O)OC)c1C,1%,.,1%,.,26%,0%
CCN1CCCC1CNC(=O)c1cc2c(-c3ccc(Cl)cc3)nn(C)c2s1 (centres undefined),35µM*,-2,4%,37%,?,-20%
CCN(C(=O)CSc1n[nH]c(-c2ccc(OC)cc2)n1)c1c(N)n(Cc2ccccc2)c(=O)[nH]c1=O,.,4,-15%,3%,-4%,-26%
CCCCc1ccc(NC(=O)Cn2cnc3c2c(=O)n(C)c(=O)n3C)cc1,-4%,.,-5%,.,-15%,-20%
COc1cccc(C2Nc3ccc4ccccc4c3C3=C2C(=O)CCC3)c1O (centres undefined),89µM*,-14,-12%,11%,155%,1%
S=c1sscc1-c1ccccc1,.,7,-21%,4%,57%,-7%
CC(C)(C)c1ccc(C(=O)Nc2nc3nc(-c4ccccc4)cc(=O)n3[nH]2)cc1,45µM*,.,-21%,.,?,-16%
O=C(O)CCn1cnc2onc(-c3ccccc3Cl)c2c1=O,22µM*,.,-4%,.,6%,-15%
CCc1ccc(NC(=O)C(C)Sc2nnc(CN3CCCC3)o2)cc1 (centres undefined),.,-3,6%,-4%,-2%,4%
CCCOc1ccc([N+](=O)[O-])c(N)c1,16%,3,-14%,-14%[57.1 µM],18%,-8%
O=C1NC(=NCc2ccccc2)S/C1=C\c1ccccc1,?,-5,7%,-1%,-2%,0%
CCCn1c(S(=O)(=O)O)nc2ccccc21,-1%,-23,28µM*,-3%,?,-8%
Cc1cccc(-c2nc3c4ccccc4nc(N4CCN(c5cccc(Cl)c5)CC4)n3n2)c1,-2%,.,17%,.,11%,1%
CCOC(=O)C1Nc2ccc(C(=O)O)cc2C2C=CCC12 (centres undefined),16µM*,-69*,2.8µM*,28µM*,?,10µM*
CC12CCC3c4ccc(O)c([N+](=O)[O-])c4CCC3C1CCC2=O (centres undefined),.,-59*,-6%,-6%,.,.
O=C(COC(=O)/C=C/c1ccc(Cl)cc1Cl)Nc1cccc(S(=O)(=O)NC2=NCCC2)c1,.,-75*,?,-1%[11.6 µM],.,.
Cc1ccc(S(=O)(=O)NCC(=O)OCC(=O)c2ccc(Br)s2)cc1,?,-52*,?,-17%,-2%,-13%
SMILES,Pol beta inh,PI5P4Ka inh,Pol eta inh,WRN inhibitor,POLI inh,POLK inh
COC(=O)c1cccc(NC(=O)CSc2nc(O)c(-c3ccccc3)c(=O)[nH]2)c1,?,-27,25µM*,-7%[11.6 µM],?,?
Cc1cc2nc3c(=O)n(CCc4ccccc4)c(=O)[nH]c3nc2cc1N,-23%,-86*,-16%,-7%,42%,-8%
O=C1C2C3C=CC(C3)C2C(=O)N1CNc1ccc(O)cc1 (centres undefined),40µM*,.,.,.,.,.
Cn1cc(S(=O)(=O)N2CCCC2)cc1C(=O)Nc1ccc(C(F)(F)F)cc1,25µM*,.,-20%,.,?,-18%
CC(C)[C@@H]1Cc2[nH][nH]c(=O)c2[C@H](c2ccc(F)cc2)O1,.,-4,.,-2%,.,.
Cc1ccc2c(c1)c1c(c(=O)n(-c3cccc(Cl)c3)c(=O)n1CC(=O)c1ccc(Cl)cc1)n2C,17%,.,-14%,.,79µM*,1%
COc1ccc(-n2nc3c(N4CCC(C(=O)NCCc5ccccc5C)CC4)nnc(C)c3c2C)cc1,10%,0,-5%,-4%,38%,-2%
CN(C(=O)CSc1nnc(Nc2ccccc2)s1)c1c(N)n(Cc2ccccc2)c(=O)[nH]c1=O,1%,-21,-27%,2%,-1%,-6%
O=C(C[n+]1ccccc1Br)c1ccc(-c2ccccc2)cc1,.,.,.,.,?,-9%
CCOC(=O)C1=C(N)n2c(s/c(=C/c3ccco3)c2=O)=C(C(=O)OC)C1c1ccco1 (centres undefined),28µM*,-26,?,-24%,?,?
COc1ccc(/C=N/NC(=O)C(O)(c2ccccc2)c2ccccc2)cc1OC,14µM*,-6,-23%,-17%,0%,-13%
Cc1ccc(NC(=O)Cn2sc3nc(C)cc(C)c3c2=O)c(Cl)c1,0%,-72*,15%,5%,-15%,-8%
Cc1cccc(NC(=O)CSc2nnc(-c3ccco3)c(-c3ccco3)n2)c1,25µM*,-61*,40µM*,32µM*,?,79µM*
CN(CC(=O)Nc1ccc(F)cc1F)S(=O)(=O)c1ccc(C(=O)N2CCOCC2)s1,?,.,-4%,.,6%,-9%[60.1 µM]
COc1cc(/C=N\Nc2nncn2N)ccc1OC(C)=O,17%,-5,-10%,0%[11.6 µM],7.1µM*,-27%
Cc1ccc(-n2c(SCC(=O)Nc3ccc4c5c(cccc35)CC4)nc(O)c(C)c2=O)cc1,16%,-11,-19%,-23%,-8%,-4%
O=C(NCc1ccccn1)c1ccc(NS(=O)(=O)c2cccc([N+](=O)[O-])c2)cc1,.,0,-20%,-5%,-3%,6%
CCC1(C)NC(=O)N(CC(=O)Nc2sc3c(c2C(N)=O)CCC3)C1=O (centres undefined),20µM*,.,79µM*,?,?,?
CCCN(CC(=O)Nc1ccccc1C)C(=O)c1ccc(S(=O)(=O)N2CCC(C)CC2)cc1,.,5,-15%,4%,24%,-4%
O=[N+]([O-])c1cc(CN(CCO)CCO)ccc1O,50µM*,-2,?,-31%,25µM*,?
Cc1ccc(-n2c(=O)c3sc4ccccc4c3n(C)c2=O)cc1F,28%,.,-3%,.,?,-7%
Cc1ccc(N2CC(C(=O)N(C)CC(=O)Nc3ccc(Cl)c(C(F)(F)F)c3)CC2=O)cc1 (centres undefined),.,29,-17%,-2%,15%,-14%

# Assay outcomes deposited in PubChem by National Center for Advancing Translational Sciences (NCATS).
